Inconclusive results are not listed. The source made the active and inactive calls. Unless noted, calls follow the shape of the full dose curve.

Assay [1] can be described thus: Nuclear factor erythroid 2-related factor 2/antioxidant responsive element (Nrf2/ARE) small molecule agonists: qHTS cell viability counter screen in human keratinocytes (AID 1919968; active = well fitted curve in the direction sought with a large enough effect in the repeat runs; an effect the other way counts as inactive or inconclusive; also: nearly all actives have a fitted effect of over 55% in size). In a few lines:
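Seed 1,500 KeratinoSens cells per well, then incubate 5 h at 37 C/5% CO2. Add compounds in DMSO and incubate 23 h. Add CellTiter-Fluor, wait 1 h and read fluorescence.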

Assay [2] can be described thus: Nuclear factor erythroid 2-related factor 2/antioxidant responsive element (Nrf2/ARE) small molecule agonists: luciferase reporter gene qHTS assay in human keratinocytes (AID 1919969). Also: nearly all actives have a fitted effect of over 35% in size. Also: potency is read from the fitted curve at half-maximal effect. Background: In a reporter assay the amount or activity of a reporter protein is the signal.
Assay [3] concerns the target Gonadotropin-releasing hormone receptor (Homo sapiens) (UniProt P30968). Put plainly: Human gonadotropin-releasing hormone receptor (GnRHR) small molecule agonists, calcium flux assay in GnRHR-HEK293 cells (AID 1920063). Also: nearly all actives have a fitted effect of over 35% in size. In a few lines: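 Cells: HEK293 stably expressing human GnRHR. Steps: overnight (18 h) culture, 1 h calcium dye loading at 37 C, compound addition, kinetic fluorescence read at 480/540 nm. Each compound tested at 15 concentrations in triplicate.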

Assay [4] has as its target KiSS-1 receptor (Homo sapiens) (UniProt Q969F8). Put plainly: Human kisspeptin (KISS1R) small molecule agonists, calcium flux assay in KISS1R-HEK293 cells (AID 1920064; active = well fitted curve in the direction sought with a large enough effect in the repeat runs; an effect the other way counts as inactive or inconclusive). In a few lines: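 Cells plated and incubated 18 h; dye added, 1 h at 37 C; compounds in DMSO pinned in; signal read at 480/540 nm every second for 3 min. Each compound tested at 15 concentrations in triplicate.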

Assay [5] can be described thus: G protein-coupled receptor (GPCR) small molecule agonists, calcium flux assay: HEK293 wild type cell line counter screen (AID 1920065). In a few lines: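 Counter-screen of the Tox21 10K library for non-specific calcium release: dye-loaded cells received compounds in DMSO and were monitored by kinetic fluorescence (480/540 nm, 3 min). Fifteen concentrations, run in triplicate.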
(In general: A change in cytosolic calcium serves as a functional read-out for many receptors and channels.)

A short description of assay [6]: p53 small molecule agonists, cell-based qHTS assay with human liver microsomes (AID 1963577).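 Also: p53 response element beta-lactamase reporter cells with liver microsomes plus NADPH.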 A digest of the protocol:
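With metabolic activation: human liver microsomes (0.5 mg/mL final) plus NADPH (0.5 mg/mL final) added alongside compounds to p53RE-bla cells; 16 h 37 C exposure; beta-lactamase read by LiveBLAzer fluorescence.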
A general note: qHTS replaces the single test concentration by a dilution series.

Assay [7] is described as follows: p53 small molecule agonists, cell-based qHTS assay with rat liver microsomes (AID 1963578). In a few lines: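 Metabolic activation by rat liver microsomes and NADPH, each 0.5 mg/mL final, added right after compounds to p53RE-bla reporter cells (4,000/well, plated 5 h earlier). 16 h at 37 C, then LiveBLAzer substrate for 2 h at room temperature in the dark; fluorescence read-out.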

The nature of assay [8]: p53 small molecule agonists, cell-based qHTS assay with human liver microsomes: qHTS cell viability counter screen (AID 1963579). Also: nearly all actives have a fitted effect of over 45% in size. A digest of the protocol: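 Metabolic activation used human liver microsomes and NADPH, both 0.5 mg/mL final, over 16 hours at 37 C on p53RE-bla cells (4,000/well). Cytotoxicity measured by CellTiter-Glo luminescence, 30 min at room temperature.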

Assay [9] in a line: p53 small molecule agonists, cell-based qHTS assay with rat liver microsomes: qHTS cell viability counter screen (AID 1963580). Also: nearly all actives have a fitted effect of over 45% in size. In a few lines:
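p53RE-bla HCT-116 cells were exposed 16 h at 37 C to compounds with rat liver microsomes (0.5 mg/mL) and NADPH (0.5 mg/mL). Viability was measured in the same wells as ATP content by CellTiter-Glo luminescence.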

The target in assay [10] is 5-hydroxytryptamine receptor 2A (Homo sapiens) (UniProt P28223). Put plainly: 5-hydroxytryptamine receptor 2A (HTR2A) small molecule antagonists, cell-based qHTS assay (AID 1963586). Also: nearly all actives have a fitted effect of over 45% in size. A digest of the protocol:
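Antagonist-mode intracellular calcium assay: DOI (4 nM) added after 5 min compound pre-incubation at room temperature to dye-loaded HTR2A-CHO cells. Fluorescence followed for 3 min, sampled every second.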

For assay [11] the target is unchanged. Put plainly: 5-hydroxytryptamine receptor 2A (HTR2A) small molecule agonists, cell-based qHTS assay (AID 1963587). Also: nearly all actives have a fitted effect of over 30% in size. A digest of the protocol:
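CHO cells stably expressing human HTR2A, plated 18 h, loaded with calcium dye 1 h at 37 C. Agonist mode: compounds added and intracellular calcium fluorescence recorded kinetically for 2 min at 1 sec intervals.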

The target of assay [12] is Muscarinic acetylcholine receptor M1 (Homo sapiens) (UniProt P11229). Put plainly: Cholinergic receptor muscarinic 1 (CHRM1) small molecule antagonists, cell-based qHTS assay (AID 1963588). Also: nearly all actives have a fitted effect of over 40% in size. A digest of the protocol: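 CHRM1-CHO calcium-flux assay, antagonist mode. Cells were seeded 18 h, dye-loaded 1 h at 37 C and given compound for 5 min at RT, then acetylcholine was added at 50nM. FDSS fluorescence was read 3 min; 15 concentrations, three runs.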
Sequence of Muscarinic acetylcholine receptor M1 (Homo sapiens) (P11229 whole entry, looked up): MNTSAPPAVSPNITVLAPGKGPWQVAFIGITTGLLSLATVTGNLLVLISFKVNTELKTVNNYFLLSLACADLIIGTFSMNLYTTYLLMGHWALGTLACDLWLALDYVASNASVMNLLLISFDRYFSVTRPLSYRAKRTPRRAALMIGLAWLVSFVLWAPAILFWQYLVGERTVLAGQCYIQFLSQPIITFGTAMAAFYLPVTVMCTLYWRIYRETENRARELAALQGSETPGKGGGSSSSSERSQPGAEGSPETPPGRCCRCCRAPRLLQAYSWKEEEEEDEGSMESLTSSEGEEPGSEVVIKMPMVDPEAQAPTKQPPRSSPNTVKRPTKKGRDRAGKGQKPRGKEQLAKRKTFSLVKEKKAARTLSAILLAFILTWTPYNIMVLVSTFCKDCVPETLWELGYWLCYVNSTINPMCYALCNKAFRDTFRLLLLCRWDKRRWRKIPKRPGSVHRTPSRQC

Assay [13] shares this target. Put plainly: Cholinergic receptor muscarinic 1 (CHRM1) small molecule agonists, cell-based qHTS assay (AID 1963589). Also: nearly all actives have a fitted effect of over 35% in size. A digest of the protocol:
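Agonist-mode qHTS in CHO cells stably carrying human muscarinic M1. Intracellular calcium is tracked by fluorescence every second after compound transfer; each compound runs at 15 concentrations in three independent runs.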

Assay [14] has as its target D(2) dopamine receptor (Homo sapiens) (UniProt P14416). In words: Dopamine D2 receptor (DRD2) small molecule agonists, cell-based qHTS assay (AID 1963594). Also: nearly all actives have a fitted effect of over 35% in size. A digest of the protocol: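 HEK293 cells stably expressing human DRD2, pre-treated with PDE inhibitor Ro20-1724 (0.1 mM final) and compound 10 min at room temperature, then stimulated with NKH477 (200nM […]) for 30 min. cAMP read by HTRF (665/620 nm).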

Assay [15] can be described thus: cAMP Responsive Elements (CRE) small molecule antagonists, cell-based qHTS assay (AID 1963591; active = well fitted inhibition curve with a large enough effect in the signal ratio in the repeat runs, not every such curve was filed as active; the % refers to the signal ratio). A digest of the protocol: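 Antagonist mode: test compounds are co-incubated with the adenylyl cyclase activator NKH477 (0.25 uM final) on CRE-bla HEK293T cells for 3 h at 37 °C, followed by LiveBLAzer substrate loading.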
The target of assay [16] is Beta-2 adrenergic receptor (Homo sapiens) (UniProt P07550). Put plainly: Adrenergic beta2 receptor (ADRB2) small molecule antagonists, cell-based qHTS assay (AID 1963592). Also: nearly all actives have a fitted effect of over 50% in size. Also: potency is read from the fitted curve at half-maximal effect. In a few lines: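 Cells (CHO, stable ADRB2 overexpression) incubated 18-20hr at 37C; compounds added from DMSO; agonist mix (1nM isoproterenol, 100uM IBMX, 25uM Ro-20-1724) added; 0.5hr RT; d2-cAMP and anti-cAMP-cryptate added; 1hr RT; 665/615 nm read.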
Sequence of Beta-2 adrenergic receptor (Homo sapiens) (P07550 whole entry, looked up): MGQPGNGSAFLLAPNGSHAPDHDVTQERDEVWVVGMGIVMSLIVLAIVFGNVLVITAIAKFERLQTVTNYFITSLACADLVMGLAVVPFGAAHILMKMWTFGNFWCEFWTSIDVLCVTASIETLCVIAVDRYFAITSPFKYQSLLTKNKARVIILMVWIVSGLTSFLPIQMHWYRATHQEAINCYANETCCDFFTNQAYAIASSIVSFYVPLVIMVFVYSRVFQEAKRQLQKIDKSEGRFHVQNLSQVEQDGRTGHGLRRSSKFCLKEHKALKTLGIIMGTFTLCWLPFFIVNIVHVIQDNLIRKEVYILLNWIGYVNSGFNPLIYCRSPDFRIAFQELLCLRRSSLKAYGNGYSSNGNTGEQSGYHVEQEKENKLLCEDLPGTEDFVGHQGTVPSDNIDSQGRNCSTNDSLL

In assay [17] the target is D(2) dopamine receptor (Homo sapiens) (UniProt P14416). In words: Dopamine D2 receptor (DRD2) small molecule antagonists, cell-based qHTS assay (AID 1963595; active = well fitted inhibition curve with a large enough effect in the signal ratio in the repeat runs, with a control signal flat; the % refers to the signal ratio). In a few lines:
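DRD2-HEK293; 0.1 mM Ro20-1724; cpd 10 min RT; NKH477 200 nM + quinpirole 12 nM, 30 min RT; HTRF cAMP (cAMP-d2/anti-cAMP cryptate), 665/620 nm ratio after 1 h.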

Assay [18] in a line: p53 small molecule agonists, cell-based qHTS assay (AID 1963582; active = well fitted activation curve with a large enough effect in the signal ratio in the repeat runs, not every such curve was filed as active; the % refers to the signal ratio). A digest of the protocol:
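Quantitative HTS in p53RE-bla cells: after a 5 h settling period, compounds delivered in DMSO were left on cells for 16 h at 37 C, and reporter induction was measured as fluorescence following 2 h substrate loading.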

Assay [19] is described as follows: cAMP Responsive Elements (CRE) small molecule agonists, cell-based qHTS assay (AID 1963590). In a few lines: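 Agonist mode qHTS in CRE-bla HEK 293T cells: compounds dosed from DMSO for 3 h at 37 C/5% CO2, followed by LiveBLAzer B/G FRET substrate for 2 h at room temperature.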
Assay [20] in a line: p53 small molecule agonists, cell-based qHTS assay: qHTS cell viability counter screen (AID 1963581). Also: nearly all actives have a fitted effect of over 45% in size. In a few lines:
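Cells: HCT-116 with p53 response element-driven beta-lactamase. Treatment: 16 h, 37 C, compounds in DMSO. Read: CellTiter-Glo luminescence after 30 min RT.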

Sequence of KiSS-1 receptor (Homo sapiens) (Q969F8 whole entry, looked up): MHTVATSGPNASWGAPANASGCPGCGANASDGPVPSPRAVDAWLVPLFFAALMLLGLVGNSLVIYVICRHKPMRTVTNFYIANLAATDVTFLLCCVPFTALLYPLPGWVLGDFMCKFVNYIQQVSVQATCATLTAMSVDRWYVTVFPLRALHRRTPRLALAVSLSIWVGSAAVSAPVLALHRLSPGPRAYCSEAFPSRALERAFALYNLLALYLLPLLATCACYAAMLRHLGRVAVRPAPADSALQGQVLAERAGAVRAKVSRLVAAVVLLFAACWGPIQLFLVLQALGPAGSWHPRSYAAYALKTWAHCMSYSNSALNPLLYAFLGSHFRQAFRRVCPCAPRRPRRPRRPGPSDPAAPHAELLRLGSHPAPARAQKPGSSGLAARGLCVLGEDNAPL
Sequence of Gonadotropin-releasing hormone receptor (Homo sapiens) (P30968 whole entry, looked up): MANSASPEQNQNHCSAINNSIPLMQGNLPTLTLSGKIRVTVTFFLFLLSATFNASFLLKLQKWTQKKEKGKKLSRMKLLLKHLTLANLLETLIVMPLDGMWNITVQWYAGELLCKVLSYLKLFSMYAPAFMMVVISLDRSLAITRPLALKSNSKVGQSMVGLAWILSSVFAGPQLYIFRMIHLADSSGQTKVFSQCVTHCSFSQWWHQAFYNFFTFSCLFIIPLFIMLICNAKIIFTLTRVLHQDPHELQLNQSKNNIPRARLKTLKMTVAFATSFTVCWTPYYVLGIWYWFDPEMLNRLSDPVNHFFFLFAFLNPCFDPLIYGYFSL
Sequence of 5-hydroxytryptamine receptor 2A (Homo sapiens) (P28223 whole entry, looked up): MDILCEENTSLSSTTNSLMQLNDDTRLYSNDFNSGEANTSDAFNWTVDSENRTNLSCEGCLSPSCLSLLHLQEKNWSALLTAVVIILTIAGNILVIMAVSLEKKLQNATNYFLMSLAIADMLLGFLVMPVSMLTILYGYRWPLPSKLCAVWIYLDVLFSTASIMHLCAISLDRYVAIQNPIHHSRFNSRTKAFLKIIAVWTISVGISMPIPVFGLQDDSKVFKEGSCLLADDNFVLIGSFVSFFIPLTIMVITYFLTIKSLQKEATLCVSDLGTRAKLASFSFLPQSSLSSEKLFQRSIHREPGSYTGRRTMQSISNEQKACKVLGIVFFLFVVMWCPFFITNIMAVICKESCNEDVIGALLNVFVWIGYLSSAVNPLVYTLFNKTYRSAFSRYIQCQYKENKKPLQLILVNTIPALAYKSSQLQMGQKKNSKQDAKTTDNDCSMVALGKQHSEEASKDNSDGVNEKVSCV
Sequence of D(2) dopamine receptor (Homo sapiens) (P14416 whole entry, looked up): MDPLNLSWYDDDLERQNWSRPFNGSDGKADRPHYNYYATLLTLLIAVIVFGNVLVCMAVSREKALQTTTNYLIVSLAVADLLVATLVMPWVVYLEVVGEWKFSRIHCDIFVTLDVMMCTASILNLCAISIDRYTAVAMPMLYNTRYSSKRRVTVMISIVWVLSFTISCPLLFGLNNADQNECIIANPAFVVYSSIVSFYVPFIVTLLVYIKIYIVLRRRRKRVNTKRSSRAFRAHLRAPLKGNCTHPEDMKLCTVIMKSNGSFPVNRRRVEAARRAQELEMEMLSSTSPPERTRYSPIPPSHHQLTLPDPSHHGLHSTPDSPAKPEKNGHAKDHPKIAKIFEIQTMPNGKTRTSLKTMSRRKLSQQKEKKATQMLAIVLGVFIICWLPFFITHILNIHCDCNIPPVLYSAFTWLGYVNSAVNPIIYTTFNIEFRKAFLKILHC

For the compound `c1cc[c]([Sb]([c]2ccccc2)[c]2ccccc2)cc1`, the Potency result in assay [1], in [3], in [4], in [5], in assay [6] and in assay [7] was “inactive” throughout. Besides, the Potency result in assay [8], in [9], in [10], in [11], in assay [12] and in assay [13] was “inactive” in each case. Further, the Potency entry in assay [14] was “inactive”. In addition, in [2], the Potency was 12.2 µM (active).
Consider `CN1[C@@H]2CC[C@H]1CC(O)C2` (stereo partly specified), for which the Potency entry in assay [1], in assay [2], in assay [3], in [4], in [5] and in assay [6] was “inactive” in each case. For the same compound, the Potency result in [7], in [8], in [9], in assay [10], in assay [11] and in assay [12] was “inactive” throughout. The Potency entry in assay [13], in [15], in assay [16], in assay [14] and in [17] was “inactive” each time.
On to `C1CCNCC1`, for which the Potency result in [1], in assay [2], in [3], in assay [4], in assay [5] and in assay [6] was “inactive” each time. Also, the Potency result in [7], in [8], in assay [9], in [18], in assay [11] and in assay [12] was “inactive” throughout. In addition, the Potency entry in [19], in [15], in [16] and in assay [17] was “inactive” in each case.
As for `Cc1nnc2n1-c1sc(CCC(=O)N3CCOCC3)cc1C(c1ccccc1Cl)=NC2`, the Potency entry in assay [1], in [2], in [3], in assay [4], in assay [5] and in assay [6] was “inactive” each time. The Potency result in assay [7], in assay [8], in assay [9], in assay [18], in [11] and in assay [12] was “inactive” in each case. The Potency result in assay [13], in assay [14] and in assay [17] was “inactive” in each case. Further, the Potency in assay [16] is 29.8 µM (active).
As to `CCN(CC)C(=O)Cl`, the Potency entry in assay [1], in assay [2], in assay [3], in assay [4], in [5] and in assay [6] was “inactive” in each case. Besides, the Potency entry in assay [7], in assay [8], in assay [20], in assay [18], in assay [11] and in [12] was “inactive” throughout. The Potency result in assay [13], in assay [19], in [15], in assay [16], in assay [14] and in assay [17] was “inactive” each time.
For `O=CNC(N1CCN(C(NC=O)C(Cl)(Cl)Cl)CC1)C(Cl)(Cl)Cl` (stereo unspecified), the Potency result in assay [1], in [2], in assay [3], in [4], in assay [5] and in assay [6] was “inactive” each time. Also, the Potency entry in assay [7], in assay [8], in [20], in [18], in [10] and in assay [11] was “inactive” each time. The Potency entry in assay [13], in [16] and in assay [17] was “inactive” each time.
Consider `COc1ccc2c(C(=O)c3ccc(Cl)cc3)c(C)n(CC(=O)O)c2c1`, for which the Potency entry in assay [1], in assay [2], in assay [3], in assay [4], in assay [5] and in [6] was “inactive” in each case. Also, the Potency entry in [7], in [8], in [20], in [18], in [11] and in assay [12] was “inactive” throughout. Moreover, the Potency entry in assay [13], in assay [19], in [15], in assay [16] and in assay [17] was “inactive” in each case.
In the case of `N#CCc1ccc(Cl)cc1`, the Potency result in assay [1], in [2], in assay [3], in assay [4], in assay [5] and in [6] was “inactive” throughout. The Potency entry in assay [7], in assay [8], in assay [20], in assay [18], in assay [10] and in [11] was “inactive” in each case. Further, the Potency entry in assay [12], in assay [19], in assay [15], in assay [16], in assay [14] and in assay [17] was “inactive” each time.
